Results on 22 compounds are retold here after PubChem BioAssay (Tox21).

The nature of experiment [1]: qHTS assay to identify small molecule antagonists of the thyroid receptor (TR) signaling pathway - cell viability counter screen (AID 743064). Note: nearly all actives have a fitted effect of over 50% in size. Note: potency is the fitted concentration of half-maximal effect. In short, it runs like this:
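GH3.TRE-Luc rat pituitary cells dosed after 4 hr plating, co-stimulated with T3 at 1 nM final, incubated 23.5 h at 37 C. Viability measured in the same wells by CellTiter-Fluor fluorescence after 30 min further at 37 C.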

Experiment [2] can be described thus: qHTS assay to identify small molecule antagonists of the thyroid receptor (TR) signaling pathway (AID 743065). For activity, negative = inhibition: series mostly up to about 70 µM. Note: nearly all actives have a fitted effect of over 55% in size. Note: potency is the fitted concentration of half-maximal effect. In a few lines:
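GH3.TRE-Luc rat pituitary cells carrying two TR response elements driving luciferase were plated for 4 h, given compound plus 1 nM T3 (final), and incubated 23.5 h at 37 C. ONE-Glo luminescence measured reporter inhibition; CellTiter-Fluor fluorescence tracked cytotoxicity.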
On the technique in general: qHTS replaces the single test concentration by a dilution series.

Experiment [3] deals with thyroid hormone receptor (rat, GH3 cells). Briefly: qHTS assay to identify small molecule agonists of the thyroid receptor (TR) signaling pathway (AID 743066; calls by dose curve).
For experiment [4], the target named is Estrogen receptor (Homo sapiens) (UniProt P03372). Kind of experiment: qHTS assay to identify small molecule antagonists of the estrogen receptor alpha (ER-alpha) signaling pathway (AID 743069; active = well fitted curve in the direction sought with a large enough effect in the signal ratio in the repeat runs, not every such curve was filed as active; the % refers to the signal ratio). In a few lines: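 HEK293 cells stably carrying an ER-alpha-UAS-bla beta-lactamase reporter were pre-cultured overnight in 2% charcoal-stripped FBS medium. Test compounds in DMSO were added together with 17beta-estradiol for 18 hr at 37C. Read-out was fluorescence after 2 hr with LiveBLAzer B/G FRET substrate at room temperature.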
Estrogen receptor (Homo sapiens), sequence (P03372 whole entry, looked up): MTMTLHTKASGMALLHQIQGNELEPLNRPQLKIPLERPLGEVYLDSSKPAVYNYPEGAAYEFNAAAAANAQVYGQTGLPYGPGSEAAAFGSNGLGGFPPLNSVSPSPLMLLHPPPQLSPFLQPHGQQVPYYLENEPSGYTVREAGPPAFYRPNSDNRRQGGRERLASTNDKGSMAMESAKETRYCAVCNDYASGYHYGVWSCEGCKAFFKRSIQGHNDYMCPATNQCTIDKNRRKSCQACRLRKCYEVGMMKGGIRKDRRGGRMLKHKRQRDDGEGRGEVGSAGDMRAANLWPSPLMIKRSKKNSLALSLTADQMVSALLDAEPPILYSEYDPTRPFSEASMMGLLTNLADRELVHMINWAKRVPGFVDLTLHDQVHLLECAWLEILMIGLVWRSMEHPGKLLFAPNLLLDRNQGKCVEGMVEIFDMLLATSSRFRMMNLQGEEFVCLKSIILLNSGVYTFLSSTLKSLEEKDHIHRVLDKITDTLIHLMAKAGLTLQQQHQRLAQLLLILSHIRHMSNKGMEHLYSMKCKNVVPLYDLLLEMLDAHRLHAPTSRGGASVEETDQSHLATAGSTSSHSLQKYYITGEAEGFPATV

The nature of experiment [5]: qHTS assay to identify small molecule antagonists of the estrogen receptor alpha (ER-alpha) signaling pathway - cell viability counter screen (AID 743074; calls by dose curve; note: nearly all actives have a fitted effect of over 45% in size).
The target of experiment [6] is Estrogen receptor (Homo sapiens) (UniProt P03372). Kind of experiment: qHTS assay to identify small molecule agonists of the estrogen receptor alpha (ER-alpha) signaling pathway (AID 743075; calls by dose curve).
Experiment [7] shares this target. Briefly: qHTS assay to identify small molecule agonists of the estrogen receptor alpha (ER-alpha) signaling pathway using the BG1 cell line (AID 743079). Note: nearly all actives have a fitted effect of over 20% in size. Note: potency is the fitted concentration of half-maximal effect.
Experiment [8] is described as follows: qHTS assay to identify small molecule antagonists of the estrogen receptor alpha (ER-alpha) signaling pathway using the BG1 cell line (AID 743080; calls by dose curve;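 note: BG1 cells stimulated with 17beta-estradiol alongside compound; series mostly up to about 70 µM; nearly all actives have a fitted effect of over 25% in size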). In short, it runs like this:
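BG1-Luc-4E2 cells (endogenous full-length ER-alpha, stable 4×ERE-luciferase) were starved 5 days in phenol-red-free medium with 10% charcoal-stripped FBS, plated 24 h, then given compound plus 17beta-estradiol for 21.5 h at 37 C; ONE-Glo luminescence read after 30 min.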

The nature of experiment [9]: qHTS assay to identify small molecule antagonists of the estrogen receptor alpha (ER-alpha) signaling pathway using the BG1 cell line - cell viability counter screen (AID 743081). For activity change, negative = cytotoxicity: series mostly up to about 70 µM.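 Note: compound given together with 17beta-estradiol as the ER stimulus; nearly all actives have a fitted effect of over 45% in size.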 Note: potency is the fitted concentration of half-maximal effect.
In experiment [10] the target is Aromatase (Homo sapiens) (UniProt P11511). Briefly: qHTS assay to identify aromatase inhibitors (AID 743083). For activity, negative = inhibition: series mostly up to about 70 µM. Note: nearly all actives have a fitted effect of over 55% in size. Note: potency is the fitted concentration of half-maximal effect.
Aromatase (Homo sapiens), sequence (P11511 whole entry, looked up): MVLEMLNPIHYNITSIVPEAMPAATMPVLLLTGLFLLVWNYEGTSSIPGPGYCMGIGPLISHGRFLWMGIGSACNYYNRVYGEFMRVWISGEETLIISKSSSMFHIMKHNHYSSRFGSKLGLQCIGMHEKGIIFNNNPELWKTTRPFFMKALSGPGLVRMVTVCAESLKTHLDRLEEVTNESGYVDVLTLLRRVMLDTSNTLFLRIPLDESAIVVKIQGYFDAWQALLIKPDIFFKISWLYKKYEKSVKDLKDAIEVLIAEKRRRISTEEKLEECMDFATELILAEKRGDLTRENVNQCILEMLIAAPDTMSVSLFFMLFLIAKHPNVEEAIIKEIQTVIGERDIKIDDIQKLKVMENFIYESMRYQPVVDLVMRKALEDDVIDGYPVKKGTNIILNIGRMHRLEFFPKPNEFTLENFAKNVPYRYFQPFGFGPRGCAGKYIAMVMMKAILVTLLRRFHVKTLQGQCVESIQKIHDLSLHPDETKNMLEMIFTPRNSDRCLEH

Inconclusive results are not listed. Unmarked numbers belong to inactive results. The source made the active and inactive calls. Unless noted, calls come from the whole dose curve; as a rule, active = well fitted curve in the direction sought with a large enough effect in the repeat runs; inconclusive = weak or mixed curves; inactive = no such curve, though single readings can be large; an effect the other way counts as inactive or inconclusive.
% is set by controls: 0 for no effect and ±100 for the full control effect.

In the case of `CCCCCCCN`, the Potency entry in experiment [1], in [2], in experiment [3], in experiment [4], in [5] and in experiment [6] was “inactive” in each case. The Potency entry in experiment [7], in [8], in [9] and in [10] was “inactive” in each case.
With `COc1ccc(C(=O)N2CCN(CC(=O)N3CCOCC3)CC2)cc1`, the Potency result in experiment [1], in experiment [2], in [3], in experiment [4], in experiment [5] and in experiment [6] was “inactive” each time. Also, the Potency entry in experiment [7], in experiment [8], in experiment [9] and in experiment [10] was “inactive” throughout.
For `COS(=O)(=O)C(F)(F)F`, the Potency result in experiment [1], in [2], in experiment [3], in [4], in [5] and in experiment [6] was “inactive” throughout. In addition, the Potency entry in experiment [7], in [8], in experiment [9] and in experiment [10] was “inactive” in each case.
Regarding `CC(=O)c1cccc([N+](=O)[O-])c1`, the Potency result in experiment [1], in experiment [2], in [3], in experiment [4], in experiment [5] and in experiment [6] was “inactive” in each case. Besides, the Potency entry in experiment [7], in [8], in experiment [9] and in experiment [10] was “inactive” each time.
`O=C(O)c1ccc(S(=O)(=O)O)cc1C(=O)O`: the Potency entry in experiment [1], in [2], in [3], in experiment [4], in experiment [5] and in [6] was “inactive” in each case. Also, the Potency entry in [7], in experiment [8], in experiment [9] and in experiment [10] was “inactive” in each case.
`C=C(C)C(=O)OCCO`: the Potency entry in experiment [1], in [2], in [3], in experiment [4], in [5] and in experiment [6] was “inactive” throughout. In addition, the Potency entry in [7], in experiment [8], in experiment [9] and in experiment [10] was “inactive” throughout.
Take `O=C1CCC(=O)O1`: the Potency entry in experiment [1], in experiment [2], in experiment [3], in experiment [4], in experiment [5] and in [6] was “inactive” each time. Besides, the Potency entry in experiment [7], in [8], in experiment [9] and in experiment [10] was “inactive” throughout.
As to `O=C1c2ccccc2S(=O)(=O)N1CCCCN1CCN(c2ncccn2)CC1`, the Potency result in experiment [1], in [2], in [3], in experiment [4], in experiment [5] and in [6] was “inactive” in each case. Besides, the Potency entry in experiment [7], in experiment [8], in [9] and in [10] was “inactive” in each case.
Turning to `CCCn1cnc2c1c(=O)n(CCCCC(C)=O)c(=O)n2C`, the Potency entry in [1], in [2], in experiment [3], in [4], in [5] and in experiment [6] was “inactive” each time. The Potency entry in [7], in [8], in experiment [9] and in experiment [10] was “inactive” throughout.
`CCOCC(O)COc1ccc(NC(=O)CC[S+](C)C)cc1` (stereo not given): the Potency result in experiment [1], in experiment [2], in experiment [3], in experiment [4], in experiment [5] and in experiment [6] was “inactive” in each case. For the same compound, the Potency entry in experiment [7], in [8], in [9] and in experiment [10] was “inactive” throughout.
Take `COc1cc2nc(N(C)CCCNC(=O)C3CCCO3)nc(N)c2cc1OC` (stereo not given): the Potency result in experiment [1], in experiment [2], in [3], in [4], in experiment [5] and in experiment [6] was “inactive” each time. The Potency entry in experiment [7], in experiment [8], in experiment [9] and in experiment [10] was “inactive” in each case.
On to `O=C(O)CNCC(=O)O`, for which the activity change, negative = cytotoxic in experiment [1] was 2.43% [at 8.44 µM]. In addition, the activity, negative = inhibition in experiment [2] was -3.78% [at 8.44 µM]; in experiment [4], -6.23% [at 6.71 µM]; in experiment [10] it was 14.5% [at 8.47 µM]. Further, the activation in experiment [3] was -1.57% [at 8.08 µM]; in experiment [6] it was -4.82% [at 6.71 µM]; in [7] it was 2.44% [at 8.47 µM]. In experiment [5], the activity, negative = cytotoxicity was -3.67% [at 6.72 µM]. Also, in experiment [8], the activity change, negative = inhibition was 0.887% [at 8.47 µM]. The activity change, negative = cytotoxicity in experiment [9] is -9.74% [at 8.47 µM].
In the case of `CN(C)CCN(Cc1ccccc1)c1ccccn1`, the Potency result in [1], in experiment [2], in experiment [3], in experiment [4], in experiment [5] and in experiment [6] was “inactive” throughout. Besides, the Potency result in experiment [7], in experiment [8], in experiment [9] and in experiment [10] was “inactive” throughout.
As for `O=C1[C@H]2CCCC[C@H]2C(=O)N1CCCCN1CCN(c2nsc3ccccc23)CC1`, the Potency in experiment [1] is 21.1 µM (active); in experiment [2], 29.8 µM (active); in [9], 29.8 µM (active); in [10] it was 29.8 µM (active). Also, the Potency entry in experiment [3], in experiment [4], in [5], in [6], in [7] and in experiment [8] was “inactive” each time.
Consider `C/C(=C(\CCOP(=O)(O)O)SC(=O)c1ccccc1)N(C=O)Cc1cnc(C)nc1N`, for which the Potency result in experiment [1], in [2], in experiment [3], in experiment [4], in experiment [5] and in [6] was “inactive” each time. Moreover, the Potency result in experiment [7], in [8], in [9] and in [10] was “inactive” each time.
On to `CN(C)c1ccc(CCO)cc1`, for which the Potency result in experiment [1], in experiment [2], in experiment [3], in experiment [4], in [5] and in experiment [6] was “inactive” throughout. Further, the Potency result in experiment [7], in experiment [8], in experiment [9] and in experiment [10] was “inactive” each time.
For the compound `CN1CCN(C(c2ccccc2)c2ccccc2)CC1`, the Potency result in experiment [1], in [2], in [3], in experiment [4], in experiment [5] and in experiment [6] was “inactive” in each case. Also, the Potency result in experiment [7], in [8], in experiment [9] and in [10] was “inactive” each time.
`CC(CC=O)c1ccccc1` (stereo not given): the Potency result in experiment [1], in experiment [2], in [3], in experiment [4], in experiment [5] and in experiment [6] was “inactive” each time. Further, the Potency entry in experiment [7], in [8], in experiment [9] and in experiment [10] was “inactive” in each case.
`O=C(OCCCCCCOC(=O)c1ccccc1)c1ccccc1`: the Potency result in [1], in experiment [2], in [3], in experiment [4], in [5] and in experiment [6] was “inactive” in each case. In addition, the Potency result in [8], in experiment [9] and in experiment [10] was “inactive” each time. The Potency in experiment [7] is 43.3 µM (active).
With `CCCCCCCCO[C@@H]1O[C@H](CO)[C@@H](O)[C@H](O)[C@H]1O`, the Potency entry in [1], in experiment [2], in experiment [3], in experiment [4], in experiment [5] and in [6] was “inactive” each time. The Potency entry in experiment [7], in experiment [8], in [9] and in experiment [10] was “inactive” throughout.
As to `c1ccc(-c2ccccn2)nc1`, the Potency entry in [1], in experiment [2], in experiment [3], in [4], in experiment [5] and in [6] was “inactive” in each case. Further, the Potency result in experiment [7], in experiment [8], in experiment [9] and in experiment [10] was “inactive” each time.
On to `CCOc1ccc(N)c([N+](=O)[O-])c1`, for which the Potency result in experiment [1], in experiment [2], in [3], in experiment [4], in experiment [5] and in experiment [6] was “inactive” throughout. The Potency entry in experiment [7], in experiment [8], in experiment [9] and in experiment [10] was “inactive” throughout.
